Our source for the outcome and AC50 values is PubChem BioAssay (EPA / NIEHS).

The structures appear in SMILES notation. Calls of active or inactive are those of the source. How the source made its calls: active means hit-call score of the fitted dose curve at least 0.9, where 1 is the maximum; inactive means score below 0.9.

Broadly, the AC50 is the concentration giving half of the maximal activity seen.

What all share (conditions): mRNA level, 48 h; actives raise or lower the signal
Read-out in test [1]: Bcl-2 (BAX) gene, BAX (gene 581)
Put plainly: LTEA_HepaRG_BAX: Life Technologies and Expression Analysis (LTEA) Assay for Bcl-2 (BAX) gene using HepaRG (AID 2283470). The method, boiled down:
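qRT-PCR read-out of BAX mRNA, normalized to three housekeeping genes, after 48 h chemical exposure of human HepaRG cells in serum-free induction medium; eight-point half-log series, top 100 uM, 0.5% DMSO vehicle; bidirectional fit versus DMSO.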

Read-out in test [2]: adenosine kinase (ADK) gene, ADK (gene 132)
The test can be described thus: LTEA_HepaRG_ADK: Life Technologies and Expression Analysis (LTEA) Assay for adenosine kinase (ADK) gene using HepaRG (AID 2283471). The method, boiled down:
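HepaRG (human liver), 48 h chemical exposure, 8-pt half-log series, top 100 uM, 0.5% DMSO vehicle. Readout: ADK mRNA by qRT-PCR vs housekeeping genes; bidirectional curve fit relative to DMSO baseline.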

Read-out in test [3]: Alpha-fetoprotein (AFP) gene, AFP (gene 174)
The test can be described thus: LTEA_HepaRG_AFP: Life Technologies and Expression Analysis (LTEA) Assay for Alpha-fetoprotein (AFP) gene using HepaRG (AID 2283472). The method, boiled down:
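qRT-PCR (Fluidigm TaqMan) readout of AFP transcript, normalized to three housekeeping genes, fitted bidirectionally against 0.5% DMSO baseline. HepaRG cells received chemicals for 48 h in serum-free induction medium, top concentration 100 uM, half-log steps.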

Read-out in a further test: BCL2L11 (gene 10018)
Put plainly: LTEA_HepaRG_BCL2L11: Life Technologies and Expression Analysis (LTEA) Assay for Bcl-2 (BCL2L11) gene using HepaRG (AID 2283473). The method, boiled down: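 Differentiated human HepaRG cells in serum-free induction medium were exposed in duplicate for 48 h to eight concentrations (top 100 uM, half-log steps, 0.5% DMSO). BCL2L11 mRNA was quantified by TaqMan qRT-PCR, normalized to ACTB/GAPDH/POLR2A, bidirectional fit versus DMSO.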

Read-out in test [4]: Apoptosis regulator Bcl-2 (Homo sapiens) (UniProt P10415)
Put plainly: LTEA_HepaRG_BCL2: Life Technologies and Expression Analysis (LTEA) Assay for Bcl-2 gene using HepaRG (AID 2283475). An outline of the steps:
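qRT-PCR read-out (Fluidigm TaqMan) of BCL2 transcript, normalised to three housekeeping genes, after 48 h chemical exposure of HepaRG cells; 8-point half-log series, top 100 uM, 0.5% DMSO vehicle. Gain or loss of signal fitted relative to DMSO baseline.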

Read-out in test [5]: Bcl-2 (BID) gene, BID (gene 637)
Put plainly: LTEA_HepaRG_BID: Life Technologies and Expression Analysis (LTEA) Assay for Bcl-2 (BID) gene using HepaRG (AID 2283476). An outline of the steps:
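HepaRG, 48 h exposure, 8-pt half-log series, top 100 uM, 0.5% DMSO vehicle, duplicates. Readout: BID mRNA by TaqMan qRT-PCR; housekeeping-normalized; bidirectional curve fit vs DMSO baseline.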

Read-out in a further test: Caspase-3 (Homo sapiens) (UniProt P42574)
Put plainly: LTEA_HepaRG_CASP3: Life Technologies and Expression Analysis (LTEA) Assay for cysteine-aspartic acid protease (CASP3) using HepaRG (AID 2283477). The method, boiled down:
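Differentiated human HepaRG cells in serum-free induction medium were exposed 48 h to 8-point half-log concentrations from 100 uM (0.5% DMSO vehicle). CASP3 mRNA was measured by qRT-PCR, normalised to ACTB, GAPDH and POLR2A, with bidirectional fitting against DMSO.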

Read-out in test [6]: Cytochrome P450 (CYP24A1), CYP24A1 (gene 1591)
Put plainly: LTEA_HepaRG_CYP24A1: Life Technologies and Expression Analysis (LTEA) Assay for Cytochrome P450 (CYP24A1) using HepaRG (AID 2283478). The method, boiled down:
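Differentiated HepaRG cells, pre-cultured 48 h, were exposed in duplicate for 48 h in serum-free induction medium to 8 half-log concentrations (top 100 uM, 0.5% DMSO). CYP24A1 mRNA was quantified by TaqMan qRT-PCR, normalized to ACTB/GAPDH/POLR2A, fitted bidirectionally versus DMSO.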

Read-out in test [7]: Cytochrome P450 (CYP1A2), CYP1A2 (gene 1544)
Put plainly: LTEA_HepaRG_CYP1A2: Life Technologies and Expression Analysis (LTEA) Assay for Cytochrome P450 (CYP1A2) using HepaRG (AID 2283479). The method, boiled down:
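Differentiated human HepaRG cells in serum-free induction medium were exposed in duplicate for 48 h to 8-point half-log concentrations up to 100 uM in 0.5% DMSO. CYP1A2 mRNA measured by qRT-PCR, normalized to ACTB, GAPDH, POLR2A; bidirectional fit vs DMSO.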

Read-out in test [8]: cysteine-aspartic acid protease (CASP8), CASP8 (gene 841)
The test can be described thus: LTEA_HepaRG_CASP8: Life Technologies and Expression Analysis (LTEA) Assay for cysteine-aspartic acid protease (CASP8) using HepaRG (AID 2283480). The method, boiled down: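 CASP8 transcript measured by TaqMan qRT-PCR with ACTB/GAPDH/POLR2A normalization, after 48 h chemical exposure of HepaRG cells in serum-free induction medium. Eight concentrations, top 100 uM, half-log steps, 0.5% DMSO vehicle; fits in both directions versus DMSO.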

Read-out in test [9]: Cytochrome P450 (CYP2B6), CYP2B6 (gene 1555)
The test can be described thus: LTEA_HepaRG_CYP2B6: Life Technologies and Expression Analysis (LTEA) Assay for Cytochrome P450 (CYP2B6) using HepaRG (AID 2283481). The method, boiled down:
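Differentiated HepaRG cells, serum-free induction medium, exposed 48 h in duplicate to 8-point half-log concentrations from 100 uM in 0.5% DMSO. CYP2B6 mRNA by qRT-PCR, normalized to ACTB, GAPDH, POLR2A; bidirectional fit versus DMSO.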

Read-out in a further test: CYP2C8 (gene 1558)
The test can be described thus: LTEA_HepaRG_CYP2C8: Life Technologies and Expression Analysis (LTEA) Assay for CYP2C8 using HepaRG (AID 2283483). An outline of the steps:
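CYP2C8 expression measured by TaqMan qRT-PCR and normalized to three housekeeping genes. HepaRG cultures were treated for 48 h with an eight-point half-log series topping at 100 uM, vehicle 0.5% DMSO, duplicates; fitted both directions against DMSO.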

Read-out in a further test: CYP2C9 (gene 1559)
The test can be described thus: LTEA_HepaRG_CYP2C9: Life Technologies and Expression Analysis (LTEA) Assay for CYP2C9 using HepaRG (AID 2283484). The method, boiled down:
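CYP2C9 transcript level, quantified by TaqMan qRT-PCR against three housekeeping genes, was fitted bidirectionally relative to 0.5% DMSO. HepaRG cultures were treated 48 h, in duplicate, at eight half-log concentrations topping at 100 uM.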

Read-out in another test: CYP2E1 (gene 1571)
The test can be described thus: LTEA_HepaRG_CYP2E1: Life Technologies and Expression Analysis (LTEA) Assay for CYP2E1 using HepaRG (AID 2283485). An outline of the steps: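 CYP2E1 transcript was measured by TaqMan qRT-PCR in human HepaRG cultures after 48 h chemical exposure (top 100 uM, half-log steps, 0.5% DMSO vehicle). Housekeeping-gene normalization; gain or loss fitted relative to DMSO baseline.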

Read-out in test [10]: Pro-epidermal growth factor (Homo sapiens) (UniProt P01133)
Put plainly: LTEA_HepaRG_EGF: Life Technologies and Expression Analysis (LTEA) Assay for Epidermal growth factor (EGF) using HepaRG (AID 2283489). An outline of the steps:
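Differentiated human HepaRG cells, plated 48 h then switched to serum-free induction medium, were exposed for 48 h to test chemicals (8-point half-log series, top 100 uM, 0.5% DMSO). EGF mRNA was quantified by qRT-PCR, normalized to ACTB, GAPDH, POLR2A.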

Read-out in test [11]: Cytochrome P450 2C19 (Homo sapiens) (UniProt P33261)
Put plainly: LTEA_HepaRG_CYP2C19: Life Technologies and Expression Analysis (LTEA) Assay for CYP2C19 using HepaRG (AID 2283482). An outline of the steps: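 Differentiated human HepaRG cells were exposed for 48 h in serum-free induction medium to 8 concentrations (top 100 uM, half-log steps, 0.5% DMSO). CYP2C19 mRNA was measured by qRT-PCR, normalized to ACTB/GAPDH/POLR2A, and fitted bidirectionally against DMSO.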

Read-out in test [12]: Cytochrome P450 3A4 (Homo sapiens) (UniProt P08684)
The test can be described thus: LTEA_HepaRG_CYP3A4: Life Technologies and Expression Analysis (LTEA) Assay for CYP3A4 using HepaRG (AID 2283487). An outline of the steps:
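CYP3A4 transcript measured by TaqMan qRT-PCR and normalized to three housekeeping genes after 48 h chemical exposure of human HepaRG cells. Top concentration 100 uM, half-log steps, 0.5% DMSO vehicle; gain or loss fitted against DMSO baseline.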

Read-out in another test: CYP4A11 (gene 1579)
Put plainly: LTEA_HepaRG_CYP4A11: Life Technologies and Expression Analysis (LTEA) Assay for CYP4A11 using HepaRG (AID 2283486). An outline of the steps: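 Differentiated HepaRG cells, serum-free induction medium, exposed 48 h in duplicate to 8-point half-log series from 100 uM in 0.5% DMSO. CYP4A11 mRNA measured by qRT-PCR, normalized to ACTB, GAPDH, POLR2A; bidirectional fit versus DMSO.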

Read-out in test [13]: DNA damage-inducible transcript 3 (DDIT3), DDIT3 (gene 1649)
Put plainly: LTEA_HepaRG_DDIT3: Life Technologies and Expression Analysis (LTEA) Assay for DNA damage-inducible transcript 3 (DDIT3) using HepaRG (AID 2283488). An outline of the steps: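 qRT-PCR readout (Fluidigm TaqMan), housekeeping-normalized to ACTB, GAPDH, POLR2A. HepaRG cells, 48 h exposure, 8-point half-log series from 100 uM in 0.5% DMSO, duplicates. Gain or loss of signal fitted against DMSO baseline.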

Chain of Caspase-3 (Homo sapiens) (P42574 whole entry, looked up): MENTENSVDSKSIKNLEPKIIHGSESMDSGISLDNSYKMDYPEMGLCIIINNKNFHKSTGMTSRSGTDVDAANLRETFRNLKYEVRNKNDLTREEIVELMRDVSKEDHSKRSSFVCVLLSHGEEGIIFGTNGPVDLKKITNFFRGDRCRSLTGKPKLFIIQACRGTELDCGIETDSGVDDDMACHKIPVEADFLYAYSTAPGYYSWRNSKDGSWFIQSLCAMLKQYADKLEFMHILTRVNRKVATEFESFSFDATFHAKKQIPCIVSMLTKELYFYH
Chain of Cytochrome P450 2C19 (Homo sapiens) (P33261 whole entry, looked up): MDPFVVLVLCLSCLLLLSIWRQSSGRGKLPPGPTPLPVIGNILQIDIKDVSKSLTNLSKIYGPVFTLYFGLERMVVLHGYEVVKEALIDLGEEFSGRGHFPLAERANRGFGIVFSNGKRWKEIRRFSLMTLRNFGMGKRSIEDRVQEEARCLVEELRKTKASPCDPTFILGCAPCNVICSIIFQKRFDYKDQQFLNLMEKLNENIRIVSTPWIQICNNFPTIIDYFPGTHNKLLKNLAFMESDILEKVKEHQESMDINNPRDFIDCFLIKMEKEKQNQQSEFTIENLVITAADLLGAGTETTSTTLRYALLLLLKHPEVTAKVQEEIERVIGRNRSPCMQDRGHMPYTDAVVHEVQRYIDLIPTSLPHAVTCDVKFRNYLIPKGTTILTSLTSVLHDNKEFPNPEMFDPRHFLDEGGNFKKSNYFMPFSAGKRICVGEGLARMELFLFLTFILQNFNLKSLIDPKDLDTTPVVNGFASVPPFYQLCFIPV
Chain of Apoptosis regulator Bcl-2 (Homo sapiens) (P10415 whole entry, looked up): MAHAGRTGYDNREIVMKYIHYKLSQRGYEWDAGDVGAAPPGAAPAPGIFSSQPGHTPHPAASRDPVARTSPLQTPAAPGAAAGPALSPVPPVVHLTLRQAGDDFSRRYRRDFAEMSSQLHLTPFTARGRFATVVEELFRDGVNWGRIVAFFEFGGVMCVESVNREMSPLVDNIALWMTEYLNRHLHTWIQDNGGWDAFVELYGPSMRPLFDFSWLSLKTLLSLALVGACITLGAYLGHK
Chain of Cytochrome P450 3A4 (Homo sapiens) (P08684 whole entry, looked up): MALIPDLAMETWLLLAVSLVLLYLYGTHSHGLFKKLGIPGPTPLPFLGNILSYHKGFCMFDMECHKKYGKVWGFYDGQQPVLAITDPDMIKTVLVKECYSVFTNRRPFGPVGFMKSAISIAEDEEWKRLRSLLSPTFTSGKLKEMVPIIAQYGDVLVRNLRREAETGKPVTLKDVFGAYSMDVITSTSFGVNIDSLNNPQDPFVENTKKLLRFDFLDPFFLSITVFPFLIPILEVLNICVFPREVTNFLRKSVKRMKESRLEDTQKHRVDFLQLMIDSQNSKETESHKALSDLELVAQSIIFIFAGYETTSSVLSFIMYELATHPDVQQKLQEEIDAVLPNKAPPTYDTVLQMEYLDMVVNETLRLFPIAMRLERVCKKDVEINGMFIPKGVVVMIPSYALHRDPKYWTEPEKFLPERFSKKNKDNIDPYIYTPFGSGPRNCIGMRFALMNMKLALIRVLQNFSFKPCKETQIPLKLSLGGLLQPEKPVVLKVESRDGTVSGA

As for `CCc1nc(N)nc(N)c1-c1ccc(Cl)cc1`, the outcome (in [1]; in test [2]; in the test with BCL2L11 (gene 10018); in test [5]; with Caspase-3 (Homo sapiens); in [6]) was inactive. The call in [8] and in test [10] was inactive. Further, the AC50 in [3] was 32.8 µM (active); in [4], 50 µM (active); in test [7], 23.8 µM (active); in [9] it was 82.3 µM (active); with CYP2C8 (gene 1558) it was 79.6 µM (active); in the test with CYP2C9 (gene 1559), 44.5 µM (active). Moreover, in the test with CYP2E1 (gene 1571), the AC50 was 26 µM (active).

In the case of `CC(C)c1cccc(C(C)C)c1`, the call (in test [1]; in test [2]; in [3]; in the test with BCL2L11 (gene 10018); in test [4]; in test [5]) was inactive. Also, the molecule was called inactive (with Caspase-3 (Homo sapiens); in test [7]; in test [8]; in [9]; in [11]; with CYP2C8 (gene 1558)). In addition, the molecule was classed as inactive (with CYP2C9 (gene 1559); with CYP2E1 (gene 1571); in [12]; in test [10]).

Turning to `COC(=O)CCC(=O)OC`, the result (in test [1]; in test [2]; in test [3]; in the test with BCL2L11 (gene 10018); in test [4]; in test [5]) was inactive. Also, the result (with Caspase-3 (Homo sapiens); in test [6]; in test [7]; in test [8]; in test [9]; in test [11]) was inactive. Further, the outcome (in the test with CYP2C8 (gene 1558); with CYP2C9 (gene 1559); with CYP2E1 (gene 1571); with CYP4A11 (gene 1579); in test [13]; in test [10]) was inactive.

For the molecule `CCCCC(CC)COC(=O)CCCCCCCC(=O)OCC(CC)CCCC` (stereo unspecified), the molecule was called inactive (in [1]; in test [2]; in [3]; in the test with BCL2L11 (gene 10018); in test [4]; in [5]). Besides, the call (with Caspase-3 (Homo sapiens); in test [6]; in test [7]; in test [8]; in test [11]; with CYP2C8 (gene 1558)) was inactive. For the same molecule, the result (with CYP2C9 (gene 1559); with CYP2E1 (gene 1571); in test [10]) was inactive. Further, the AC50 in test [9] is 30.9 µM (active).

In the case of `O=C1CCCCC1`, the molecule was classed as inactive (in [1]; in test [2]; in [3]; with BCL2L11 (gene 10018); in [4]; in test [5]). In addition, the molecule was called inactive (with Caspase-3 (Homo sapiens); in test [6]; in [7]; in [8]; in [9]; in test [11]). Further, the result (with CYP2C9 (gene 1559); in the test with CYP2E1 (gene 1571); in test [12]; in [10]) was inactive.
